PubChem BioAssay

molecular target: NADPH oxidase 2 (Homo sapiens) (UniProt P04839); assay: compounds shifting NOX2 Amplex Red fluorescence – cell-based, HEK293-NOX2, PMA-stimulated, NOX inhibitor project, primary screen (AID 1159); conditions: 45 min, higher = more signal, called active from +8 up or from −8 down; also: test concentration not given here
Sequence (P04839 whole entry, looked up): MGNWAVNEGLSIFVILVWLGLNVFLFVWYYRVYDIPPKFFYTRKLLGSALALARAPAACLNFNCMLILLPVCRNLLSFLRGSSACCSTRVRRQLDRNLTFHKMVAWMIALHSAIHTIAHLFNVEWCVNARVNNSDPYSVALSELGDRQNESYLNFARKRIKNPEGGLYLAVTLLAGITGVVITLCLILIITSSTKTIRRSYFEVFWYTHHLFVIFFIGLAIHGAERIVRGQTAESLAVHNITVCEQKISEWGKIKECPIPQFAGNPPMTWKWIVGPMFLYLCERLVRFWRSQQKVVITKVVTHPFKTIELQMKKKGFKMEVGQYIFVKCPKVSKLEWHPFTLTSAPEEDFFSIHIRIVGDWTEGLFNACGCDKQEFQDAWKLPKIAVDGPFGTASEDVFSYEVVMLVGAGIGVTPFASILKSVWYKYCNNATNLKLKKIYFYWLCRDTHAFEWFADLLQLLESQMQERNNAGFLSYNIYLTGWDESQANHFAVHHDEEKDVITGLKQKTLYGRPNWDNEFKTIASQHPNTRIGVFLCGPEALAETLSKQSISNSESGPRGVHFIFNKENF

z-score, inactive:
COc1ccc(CCNC(=O)[C@@]2(Sc3ccc(C)cc3)CC(=O)N(Cc3cc(C(F)(F)F)cc(C(F)(F)F)c3)[C@@H]2c2ccc(CO)cc2I)cc1 1.15
CN(C)CCCNC(=O)[C@@H]1c2ccccc2C(=O)N(Cc2ccc(OC(F)(F)F)cc2)[C@H]1c1ccc(CO)cc1 0.799
COCCCNC(=O)[C@@]1(Sc2ccc(C)cc2)CC(=O)N(C2Cc3ccccc3C2)[C@@H]1c1ccc(CO)cc1I 2.2
CCCCC(CC)C(O)C1C=CC2C(=O)N(c3ccccc3)C(=O)C2N1Nc1ccc([N+](=O)[O-])cc1 (stereo unspecified) -0.441
CC(C)C(=C=CC[C@@H](O)c1ccccc1OCCO)C[C@@H](O)COCc1ccccc1 0.0182
C[C@H]1C2=C3C(CC[C@H]4C(OCc5ccc(F)cc5C(F)(F)F)OC[C@](C)([C@@H]34)N(C(=O)OC(C)(C)C)C2)C2COC(=O)OCC21 (stereo partly specified) -0.0545
CCOC(=CC(=O)OC)CC(O)c1cccc(Cl)c1 (stereo unspecified) 0.112
COc1cc(OC)c(C(O)C2C=CC3C(=O)N(c4ccccc4)C(=O)C3N2Nc2ccc(C#N)cc2)cc1Br (stereo unspecified) -1.41
CN(C)CCCNC(=O)[C@@H]1c2ccccc2C(=O)N(CC23CC4CC(CC(C4)C2)C3)[C@H]1c1ccc(CO)cc1 -2.04
COc1cc2c(cc1OC)CN(C(=O)[C@H]1[C@@H]3C(=O)O[C@@H](c4ccccc4)[C@@H](c4ccccc4)N3[C@@H](c3ccc(OCCO)cc3)[C@]13C(=O)Nc1ccc(C#CCCO)cc13)CC2 1.46
COCCOC(=O)N1C(=O)[C@@]2(c3cc(C#CC4=CCCCC4)ccc31)[C@H](c1ccccc1OCCO)N1[C@H](c3ccccc3)[C@H](c3ccccc3)OC(=O)[C@H]1[C@@H]2C(=O)N1CCc2cc(OC)c(OC)cc2C1 1.41

molecular target: NADPH oxidase 4 (Homo sapiens) (UniProt Q9NPH5); assay: compounds shifting NOX4 Amplex Red fluorescence – cell-based, HEK293-NOX4, tetracycline-induced, NOX inhibitor project, primary screen (AID 1160); conditions: HEK293-NOX4, Amplex Red H2O2 fluorescence, 45 min; higher = more signal, called active from +8 up or from −8 down
Sequence (Q9NPH5 whole entry, looked up): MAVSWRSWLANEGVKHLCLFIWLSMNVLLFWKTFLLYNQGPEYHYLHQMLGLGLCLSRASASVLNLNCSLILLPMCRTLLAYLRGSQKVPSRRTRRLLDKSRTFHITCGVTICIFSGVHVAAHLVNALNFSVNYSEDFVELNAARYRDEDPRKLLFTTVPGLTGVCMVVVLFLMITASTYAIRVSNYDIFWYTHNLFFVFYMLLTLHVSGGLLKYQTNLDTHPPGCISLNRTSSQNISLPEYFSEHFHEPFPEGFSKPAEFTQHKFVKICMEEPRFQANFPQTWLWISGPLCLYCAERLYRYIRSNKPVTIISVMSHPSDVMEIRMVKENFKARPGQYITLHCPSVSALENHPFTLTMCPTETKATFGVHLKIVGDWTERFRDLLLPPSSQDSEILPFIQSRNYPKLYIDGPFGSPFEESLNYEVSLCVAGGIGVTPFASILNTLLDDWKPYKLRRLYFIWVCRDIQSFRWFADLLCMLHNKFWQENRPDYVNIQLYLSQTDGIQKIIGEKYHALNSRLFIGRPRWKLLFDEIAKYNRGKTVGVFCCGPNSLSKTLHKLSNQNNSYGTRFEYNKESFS

z-score, inactive:
C=CC[C@@]12N=C(c3ccc(OCCCO)cc3)O[C@@H]1c1ccccc1N(CCS(=O)(=O)c1ccccc1)C2=O 0.599
CN(C)CCCNC(=O)[C@@]1(C)c2ccccc2C(=O)N(Cc2cc(C(F)(F)F)cc(C(F)(F)F)c2)[C@H]1c1ccc(CO)cc1 -1.35
CC(C)NC(=O)[C@@]1(C)c2ccccc2C(=O)N(C(C)C)[C@H]1c1ccc(CO)cc1 0.375
O=C(N1CCCCC1)[C@@]1(Cc2ccccc2)COC(c2ccc(OCCCO)cc2)=N1 -0.936
O=C1C[C@@](C(=O)NCC(F)(F)F)(c2ccc([N+](=O)[O-])cc2)[C@@H](c2ccc(CO)cc2)N1C1CCCCC1 0.24
O=C1c2ccccc2[C@](Cc2ccccc2I)(C(=O)NCc2ccccc2)[C@H](c2ccc(CO)cc2)N1C1CCCCC1 0.289
C=CC[C@@]1(C(=O)N2CCCCC2)N=C(c2ccc(OCCCO)cc2)O[C@@H]1c1ccccc1 0.174
C=CCOC(=O)[C@@H]1[C@H]2C(=O)O[C@H](c3ccccc3)[C@H](c3ccccc3)N2[C@H](c2ccc(OCCOC(=O)[C@H]3C[C@H]4C(=O)N[C@@H](CCCC[N+](C)(C)C)C(=O)N4[C@H]3c3ccc(O)cc3)cc2)[C@@]12C(=O)Nc1ccc(I)cc12 1.06
C[C@H]1ON(c2ccc(C(=O)OC(C)(C)C)cc2)[C@@H](c2ccc(O)cc2)[C@@H]1C(=O)N1C(=O)OC[C@@H]1c1ccccc1 -0.254
Cc1c(NC(=O)/C(C#N)=C/C=C/c2ccccc2[N+](=O)[O-])c(=O)n(-c2ccccc2)n1C 0.0287
CC(C)(C)OC(=O)CC[C@]1(C(=O)NCCN2CCOCC2)N=C(c2ccc(OCCCO)cc2)O[C@H]1c1ccccc1N=[N+]=[N-] 1.62
CCOC(=O)[C@H]1C/C=C/C[C@H](C(=O)OCC)C(=O)O[C@H]2[C@@H](OC)O[C@H](CO)[C@@H](OC(=O)Nc3ccc(OC)cc3)[C@@H]2OC1=O -1.29
O=C1NC(=O)C2C1C=CC(C(O)c1c(F)cccc1Cl)N2Nc1ccccn1 (stereo unspecified) -3
COc1ccc([Si](C)(C)[C@@H]2[C@@H](CCO)O[C@]3(C(=O)N(Cc4cccc(N5C(=O)c6ccccc6Oc6ccccc65)c4)c4ccccc43)[C@H]2C)cc1 0.543
Cc1ccc(S[C@]2(C(=O)NCc3ccccc3)CC(=O)N(C(C)C)[C@@H]2c2ccc(CO)cc2I)cc1 -1.1
CC(C)CCC[C@@H](C)[C@H]1CC[C@@]2(C)C3=C(CC[C@]12C)[C@@]1(C)CC[C@H](OC(=O)c2ccc(Br)cc2)C(C)(C)C1CC3 (stereo partly specified) 0.175
NC(=O)N1C(=O)C2C(C1=O)C1C=C(c3ccc(CO)cc3)C2C(C2CC2)N1Cc1sc2ccccc2c1Cl (stereo unspecified) -0.148
C=CCN1C(=O)[C@@]2(O[C@@H](CCn3cc([C@H](O)c4ccccc4)nn3)[C@H]([Si](C)(C)c3ccc(OC)cc3)[C@H]2C)c2ccccc21 0.99
CC1CC/C=C\[C@H]2OC34C=CCN(CCN5CCOCC5)C(=O)[C@H]3N(CCO)C(=O)[C@@H]4C2C(=O)O1 (stereo partly specified) 0.221
C=CCOC(=O)[C@H]1[C@@H]2C(=O)O[C@@H](c3ccccc3)[C@@H](c3ccccc3)N2[C@@H](c2ccc(OCCOC(=O)[C@H]3C[C@H]4C(=O)N[C@@H](Cc5ccccc5)C(=O)N4[C@H]3c3ccc(O)cc3)cc2)[C@]12C(=O)Nc1ccc(I)cc12 1.18
COc1ccc(C#Cc2ccc3c(c2)[C@]2(C(=O)N3)[C@H](C(=O)N3CCc4cc(OC)c(OC)cc4C3)[C@H]3C(=O)O[C@H](c4ccccc4)[C@H](c4ccccc4)N3[C@@H]2c2ccc(O)cc2)cc1 0.574
O=C1O[C@@H](c2ccccc2)[C@@H](c2ccccc2)N2[C@@H](c3ccccc3OCCO)[C@]3(C(=O)Nc4ccccc43)[C@@H](C(=O)NC[C@H](O)c3ccccc3)[C@H]12 0.303
C[C@]1(C(=O)NC2CC2)c2ccccc2C(=O)N(Cc2ccc(OC(F)(F)F)cc2)[C@H]1c1ccc(CO)cc1 0.731
NC(=O)NCC#Cc1ccc2c(c1)[C@]1(C(=O)N2)[C@H](C(=O)Nc2nc3ccccc3s2)[C@H]2C(=O)O[C@H](c3ccccc3)[C@H](c3ccccc3)N2[C@@H]1c1ccc(O)cc1 -1.27
COc1ccc(CCNC(=O)[C@@]2(Sc3ccc(C)cc3)CC(=O)N(Cc3cc(C(F)(F)F)cc(C(F)(F)F)c3)[C@@H]2c2ccc(CO)cc2I)cc1 -1.07
CN(C)CCCNC(=O)[C@@H]1c2ccccc2C(=O)N(Cc2ccc(OC(F)(F)F)cc2)[C@H]1c1ccc(CO)cc1 0.237
COCCCNC(=O)[C@@]1(Sc2ccc(C)cc2)CC(=O)N(C2Cc3ccccc3C2)[C@@H]1c1ccc(CO)cc1I -1.15
CCCCC(CC)C(O)C1C=CC2C(=O)N(c3ccccc3)C(=O)C2N1Nc1ccc([N+](=O)[O-])cc1 (stereo unspecified) -1.6
CC(C)C(=C=CC[C@@H](O)c1ccccc1OCCO)C[C@@H](O)COCc1ccccc1 0.489
C[C@H]1C2=C3C(CC[C@H]4C(OCc5ccc(F)cc5C(F)(F)F)OC[C@](C)([C@@H]34)N(C(=O)OC(C)(C)C)C2)C2COC(=O)OCC21 (stereo partly specified) -2.17
CCOC(=CC(=O)OC)CC(O)c1cccc(Cl)c1 (stereo unspecified) -0.513
COc1cc(OC)c(C(O)C2C=CC3C(=O)N(c4ccccc4)C(=O)C3N2Nc2ccc(C#N)cc2)cc1Br (stereo unspecified) -5.35
CN(C)CCCNC(=O)[C@@H]1c2ccccc2C(=O)N(CC23CC4CC(CC(C4)C2)C3)[C@H]1c1ccc(CO)cc1 -0.633
COc1cc2c(cc1OC)CN(C(=O)[C@H]1[C@@H]3C(=O)O[C@@H](c4ccccc4)[C@@H](c4ccccc4)N3[C@@H](c3ccc(OCCO)cc3)[C@]13C(=O)Nc1ccc(C#CCCO)cc13)CC2 0.798
COCCOC(=O)N1C(=O)[C@@]2(c3cc(C#CC4=CCCCC4)ccc31)[C@H](c1ccccc1OCCO)N1[C@H](c3ccccc3)[C@H](c3ccccc3)OC(=O)[C@H]1[C@@H]2C(=O)N1CCc2cc(OC)c(OC)cc2C1 0.739
